The list is not random: actives were taken first. Their share in the collection is about 0.45%.
FEN1 inh: qHTS Assay for the Inhibitors of Human Flap endonuclease 1 (FEN1) | actives 0.35% (n = 390,000) | Recombinant FEN1 flap cleavage, fluorescence, 15 min | Potency, µM (top dose mostly 114 µM), for inactives: at the top dose activity change, negative = inhibition, usual class: inhibitors | P39748 | AID 588795, 2011; note: nearly all actives have a fitted effect of over 65% in size
Target sequence (P39748 whole entry, looked up): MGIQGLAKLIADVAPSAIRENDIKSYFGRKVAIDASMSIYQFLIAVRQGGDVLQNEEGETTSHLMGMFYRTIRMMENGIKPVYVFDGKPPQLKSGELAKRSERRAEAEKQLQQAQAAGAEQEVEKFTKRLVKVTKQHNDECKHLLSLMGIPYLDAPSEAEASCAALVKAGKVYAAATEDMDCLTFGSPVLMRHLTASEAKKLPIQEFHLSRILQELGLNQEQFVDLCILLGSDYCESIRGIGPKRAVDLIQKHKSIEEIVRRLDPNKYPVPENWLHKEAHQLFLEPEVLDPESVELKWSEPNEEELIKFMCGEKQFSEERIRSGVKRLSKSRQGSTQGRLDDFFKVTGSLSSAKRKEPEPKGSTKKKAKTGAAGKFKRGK
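Recombinant FEN1 (10 nM) was preincubated with pin-transferred compounds for 15 min at room temperature, then flap DNA substrate (50 nM final) was added. Plates were read at 0 and 15 min, and normalized concentration–response data were fitted to a four-parameter Hill equation.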
Anesthetic bind: qHTS Assay for Identification of Novel General Anesthetics; Ferritin light chain (Equus caballus), P02791; apoferritin/1-aminoanthracene competitive binding, fluorescence; Potency, µM (doses to about 77.5 µM), for the others: at the top dose activity change, negative = displacement, usual class: inhibitors; actives 0.074% (n = 350,000); AID 485281, 2010; note: nearly all actives have a fitted effect of over 20% in size
Target sequence (P02791 2-175 limits assumed): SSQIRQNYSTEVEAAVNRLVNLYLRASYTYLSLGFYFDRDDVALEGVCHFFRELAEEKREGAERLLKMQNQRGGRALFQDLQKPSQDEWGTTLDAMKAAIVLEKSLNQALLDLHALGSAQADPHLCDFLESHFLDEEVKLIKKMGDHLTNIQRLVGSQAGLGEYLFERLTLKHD
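Apoferritin-based anesthetic binding model; compound displacement of fluorescent 1-AMA measured as endpoint fluorescence after 10 minutes at room temperature, scaled to free-ligand and complex controls.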
PGK inhibitor: qHTS Assay to Find Inhibitors of Phosphoglycerate Kinase | Phosphoglycerate kinase, glycosomal (Trypanosoma brucei brucei), P07378 | PGK/GAPDH coupled, Kinase-Glo luminescence, 60 min | Potency, µM (top dose mostly 57.5 µM), without a hit: at the top dose activity change, negative = inhibition, hits mostly inhibitors | actives 0.043% (n = 380,000) | AID 602233, 2012; note: nearly all actives have a fitted effect of over 60% in size
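Recombinant glycosomal PGK reaction used 1,3-bisphosphoglycerate generated in-well by GAPDH (100nM final) in 100mM TEA pH 7.6, 5mM MgCl2, 0.01% Tween-20. After 60 minutes at room temperature, ATP was read by Kinase-Glo Plus luminescence end-point.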
Pin1 inhibitor: qHTS Assay to Find Inhibitors of Pin1; Peptidyl-prolyl cis-trans isomerase NIMA-interacting 1 (Homo sapiens), Q13526; Pin1 FP peptide displacement, HiFluor488, 10 min; Potency, µM (doses to about 115 µM), without a hit: top-dose activity, negative = inhibition, hits mostly inhibitors; actives 0.009% (n = 390,000); AID 504891, 2011; active = well fitted inhibition curve with a large enough effect in the polarisation, with a control signal flat, not every such curve was filed as active; inconclusive = small, poorly fitted or top-dose-only effect, or effect the other way, or a change in a side signal; inactive = no such curve, though single readings can be large or run the other way; the % refers to the polarisation
B2AR arrestin: qHTS assay of beta-arrestin-biased ligands of beta2-adrenergic receptor | actives 0.02% (n = 330,000) | Beta-2 adrenergic receptor (Homo sapiens), P07550 | Potency, µM (series often up to 46.1 µM), for the others: at the highest dose activation, most hits filed as activators | beta-arrestin recruitment to beta2AR, cell-based reporter | AID 492947, 2010;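 note: 0% = DMSO controls and full agonism = EC100 isoproterenol or metaproterenol; nearly all actives have a fitted effect of over 65% in size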
Chronic BCR inh: qHTS Assay to Find Inhibitors of Chronic Active B-Cell Receptor Signaling; ABC-DLBCL IkBa-CBG/CBR reporter, luminescence ratio, 4 h; Potency, µM (titrated, usually from 46.1 µM), without a hit: top-dose activity change, negative = inhibition, usual class: inhibitors; actives 0.05% (n = 340,000); AID 493014, 2011; active = well fitted inhibition curve with a large enough effect in the signal ratio, with a control signal flat, not every such curve was filed as active; inconclusive = small, poorly fitted or top-dose-only effect, or effect the other way, or a change in a side signal; the % refers to the signal ratio;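 note: plate controls were basal doxycycline-induced cells for no effect and cells given 10 µM MG132 for full effect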
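Concentration-response series (up to 46 uM) were applied to TMD8 dual-reporter cells for 4 h at 37C with doxycycline. Green/red ratio, after filter-overlap correction, defined %Activity; red signal alone was normalised to basal cells and zero luminescence.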
* marks the source's active call; other numbers are inactive results; i = inactive; ? = inconclusive; · = no result shown; [ ] = remark or other dose. Unless noted, calls come from the whole dose curve; as a rule, active = well fitted curve in the direction sought with a large enough effect; inconclusive = small, poorly fitted or top-dose-only effect, or another doubt; inactive = no such curve, though single readings can be large; an effect the other way counts as inactive or inconclusive. Unless noted, % is set by controls: 0 for no effect and ±100 for the full control effect; potency is the fitted concentration of half-maximal effect.

SMILES	FEN1 inh	Anesthetic bind	PGK inhibitor	Pin1 inhibitor	B2AR arrestin	Chronic BCR inh
Cn1c2cc(C=O)sc2c2cnn(Cc3ccccc3F)c(=O)c21	·	·	·	0.0%	·	·
CC(C)(C)OC(=O)Cc1nnc(-c2cc3ccccc3[nH]2)s1	·	·	·	11.4%	·	·
C#CCOCCOCCOCCNc1nc(N2CCN(C(=O)CCCCCCCCCCNC(=O)[C@H](CCCCN)n3cc(C[C@@H](C)CC)nn3)CC2)nc(N2CCN(C(=O)CCCCCCCCCCNC(=O)[C@H](CCCN=C(N)N)n3cc(C[C@@H](C)CC)nn3)CC2)n1	25.1µM*	·	-4.8%	?	0.0%	?
O=c1cc(-c2cccnc2)oc2c1ccc1ccccc12	39.8µM*	-9.0%	-3.9%	5.7%	-0.6%	21.3%
Cc1c(Cn2cnc3c(cnn3C(C)(C)C)c2=O)cccc1C(F)(F)F	5.1%	·	·	·	·	·
COc1cc(/C=N/N2C(=O)CSC2=S)ccc1O	?	-18.8%	1.8%	?	-0.1%	-8.9%
Cc1ccc(C)n1/N=C1/NC(=O)CS1	31.6µM*	-14.5%	?	?	-1.1%	-0.7%
O=S1(=O)C=C(Sc2nc3cc(Cl)ccc3o2)c2ccccc21	6.5%	-16.4%	-2.6%	28.1%	5.5%	6.31µM*
Cc1ccccc1-c1csc2ncnc(Sc3nnnn3C)c12	·	·	·	7.4%	·	·
CCCCCCCCCCCCCCCC[n+]1cccc(C(=O)N(CC)CC)c1	?	15.8µM*	-3.1%	8.6%	-2.0%	4.9%
C=CCN(CC=C)c1ccc(/C=C/c2ccnc3ccccc23)cc1	-17.0%	·	·	·	·	·
CCc1cc(=O)oc2cc(C)c(CN3CCCC(C)C3)c(O)c12 (stereo not given)	50.1µM*	-23.3%	-4.7%	?	-0.6%	-2.1%
COc1ccc(CCNC(=O)Cc2ccc(OCc3ccccc3)c(OC)c2[N+](=O)[O-])cc1OCc1ccccc1	1.2%	35.5µM*	8.8%	15.8%	0.0%	?
Cc1ccc(/C=C2\SC(=S)N(/N=C/c3cc([N+](=O)[O-])ccc3O)C2=O)o1	50.1µM*	?	-17.0%	?	0.0%	?
COc1ccc(-c2ccc3ncnc(NCc4nc(C)cs4)c3c2)cc1OC	·	·	·	-2.9%	·	·
CCOC(=O)c1[nH]c2ccccc2c1N=CN(C)C	-2.6%	·	0.3%	0.9%	·	·
COc1ccc(C=NNc2ccc(S(=O)(=O)Nc3ccccc3C(=O)O)cc2[N+](=O)[O-])c(OC)c1	22.4µM*	·	?	·	-0.6%	?
C[C@@H]1NC(=O)C/C=C\[C@@H](C)[C@@H]2C=C[C@H](O)[C@@H](COC(=O)[C@H](C)NC(=O)C/C=C\[C@@H](C)[C@@H]3C=C[C@H](O)[C@@H](COC1=O)O3)O2	·	3.7%[15.3 µM]	·	·	·	·
OCCN1CCN(C(c2cccs2)c2ccc3cccnc3c2O)CC1 (stereo not given)	·	31.6µM*	·	·	3.4%	-20.6%
CCOC(=O)c1ccc(CC(=O)c2oc3cc(O)ccc3c2C)o1	-13.1%	0.9%	-6.7%	?	-0.1%	-0.8%
Fc1cccc(Cl)c1CSc1nnc(COc2cccc3cccnc23)o1	0.0%	17.8µM*	-1.9%[11.5 µM]	-7.4%	0.4%	2.0%
O=C(Cn1nnc2c(cnn2-c2ccc(F)cc2)c1=O)OC1CCCCC1	3.6%	12.6µM*	i	-3.3%	-0.1%	-3.7%
O=C1c2cccc(NCCNCCO)c2C(=O)c2cccc(NCCNCCO)c21	3.98µM*	·	-7.6%	-1.4%	·	·
O=C(CNC(=O)C12CC3CC(CC(C3)C1)C2)NCc1ccccc1	1.9%	·	-1.6%	0.5%	-0.1%	1.0%
COc1ccc(NS(=O)(=O)c2cc(-c3cnc(C4CC4)o3)ccc2C)cc1	-2.7%	2.9%	-1.3%	7.9%	0.1%	12.6µM*
Nc1cc(C(=O)O)c(N)c2c1C(=O)c1ccccc1C2=O	35.5µM*	-9.2%	?	?	-0.7%	?
Cc1cc(O)c(C=O)c2c1C(=O)Oc1c(C)c(O)c3c(c1O2)C(O)OC3=O (stereo not given)	·	-8.2%	·	·	·	·
O=S(=O)(/N=C(/Sc1ccc(Cl)cc1)c1ccccc1)c1ccccc1	79.4µM*	·	·	3.1%	·	·
